Experimental data published in PubChem BioAssay (NCI).
About 79,000 compounds went through this panel and 15% of them were active in at least one assay; those are over-represented in the sample as a whole. Active and inactive are the calls of the source. Cut-off read from the data, not from the text of the source: active = growth inhibition above about 70%; inactive = the rest.

Legend:
[1] = NCI Yeast Anticancer Drug Screen. Data for the rad52 strain (AID 147);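 note: 0% = growth of vehicle-treated control cultures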; details: S. cerevisiae rad52 mutant growth inhibition, stronger effect = higher value
Procedure, shortened: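 Vehicle-treated cultures served as the reference for growth inhibition of compound-exposed yeast bearing a DNA repair mutation.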

[2] = NCI Yeast Anticancer Drug Screen. Data for the wt1 strain (AID 149);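 note: 0% = growth of vehicle-treated wt1 cultures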; details: S. cerevisiae wt1 strain (SPY 50644) growth inhibition, stronger effect = higher value
Procedure, shortened: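 wt1 yeast, compound-treated; % growth inhibition vs vehicle control.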

[3] = NCI Yeast Anticancer Drug Screen. Data for the rad50EPP+ strain (AID 151);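 note: 0% = growth of vehicle-treated control cultures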; details: S. cerevisiae rad50 mutant strain, stronger effect = higher value
Procedure, shortened: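 In this screen, rad50EPP+ yeast were exposed to compounds. Growth inhibition was scored against vehicle-treated controls.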

[4] = NCI Yeast Anticancer Drug Screen. Data for the mgt1 strain (AID 153); details: S. cerevisiae mgt1 mutant growth inhibition, stronger effect = higher value
Procedure, shortened: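 mgt1 strain exposed; growth vs vehicle control recorded as inhibition.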

[5] = NCI Yeast Anticancer Drug Screen. Data for the rad50 strain (AID 155);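 note: 0% = growth of vehicle-only cultures of the same strain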; details: S. cerevisiae rad50 strain growth inhibition, stronger effect = higher value
Procedure, shortened: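 Genetically altered yeast (DNA repair pathway); compound treatment; growth inhibition vs vehicle ctrl.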

[6] = NCI Yeast Anticancer Drug Screen. Data for the mec2-1 strain (AID 157); details: S. cerevisiae mec2-1 strain, stronger effect = higher value
Procedure, shortened: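 Vehicle-treated cultures served as reference for growth inhibition of compound-exposed mec2-1 yeast.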

[7] = NCI Yeast Anticancer Drug Screen. Data for the rad14 strain (AID 159);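 note: 0% = growth of vehicle-treated control cultures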; details: S. cerevisiae rad14 strain growth inhibition, stronger effect = higher value
Procedure, shortened: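 Test compounds were applied to a repair-deficient yeast strain. Its growth was then compared with that of cultures given vehicle alone, and inhibition was expressed relative to those controls.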

[8] = NCI Yeast Anticancer Drug Screen. Data for the sgs1 mgt1 strain (AID 161);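 note: 0% = growth of cultures given vehicle only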; details: S. cerevisiae sgs1 mgt1 strain, stronger effect = higher value
Procedure, shortened: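 Genetically altered yeast, compound exposure, growth inhibition relative to vehicle.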

[9] = NCI Yeast Anticancer Drug Screen. Data for the CLN2oe strain (AID 163);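 note: 0% = growth of vehicle-only control cultures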; details: S. cerevisiae CLN2oe strain, stronger effect = higher value
Procedure, shortened: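 Inhibition relative to vehicle-treated yeast is reported. Cells: strain with genetic alteration in cell-cycle control, grown with compound.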

[10] = NCI Yeast Anticancer Drug Screen. Data for the cln2 rad14 strain (AID 165);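 note: 0% = growth equal to vehicle treated cultures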; details: S. cerevisiae cln2 rad14 strain, stronger effect = higher value
Procedure, shortened: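 Each compound was tested on cln2 rad14 yeast. Inhibition of growth was calculated against vehicle-exposed controls.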

[11] = NCI Yeast Anticancer Drug Screen. Data for the bub3 strain (AID 167); details: S. cerevisiae bub3 mutant strain, stronger effect = higher value
Procedure, shortened: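 Yeast carrying a defined mutation is treated with each compound, and growth is compared with that of vehicle-exposed cells to give inhibition.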

[12] = NCI Yeast Anticancer Drug Screen. Data for the wt2 strain (AID 169);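 note: 0% = growth of vehicle-treated yeast cultures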; details: S. cerevisiae wt2 strain growth inhibition, stronger effect = higher value
Procedure, shortened: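 Inhibition of yeast growth was determined after compound treatment, normalised to controls receiving only vehicle.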

[13] = NCI Yeast Anticancer Drug Screen. Data for the mlh1 strain (AID 171);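 note: 0% = growth of vehicle-treated control cultures of the same strain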; details: S. cerevisiae mlh1 strain growth inhibition, stronger effect = higher value
Procedure, shortened: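 Vehicle-normalised growth inhibition of a repair- or checkpoint-altered yeast strain following compound treatment.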

[14] = NCI Yeast Anticancer Drug Screen. Data for the sgs1 strain (AID 173);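 note: 0% = growth of vehicle-only control cultures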; details: S. cerevisiae sgs1 mutant, stronger effect = higher value
Procedure, shortened: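 Screen format: yeast with repair or checkpoint alterations, compound exposure, growth read relative to vehicle.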

[15] = NCI Yeast Anticancer Drug Screen. Data for the mlh1 rad18 strain (AID 175); details: S. cerevisiae mlh1 rad18 strain growth inhibition, stronger effect = higher value
Procedure, shortened: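 Vehicle-treated cultures served as the reference for growth inhibition in a yeast strain carrying DNA damage repair alterations exposed to each compound.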

[16] = NCI Yeast Anticancer Drug Screen. Data for the rad18 strain (AID 177); details: S. cerevisiae rad18 mutant growth inhibition, stronger effect = higher value
Procedure, shortened: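 Test articles were incubated with altered yeast defective in DNA damage repair. Results are given as inhibition of growth versus vehicle.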

[17] = at 5.0 µM (retest, dose inferred, filed as 0.5)
[18] = at 50.0 µM (retest, dose inferred, filed as 5.0)

Measured: growth inhibition

Cc1ccc(NC(c2ccccc2)c2ccc3cccnc3c2O)cc1 (stereo unspecified)
active: [8]; at 50.0 µM 79.7%
inactive: [1]; at 1.2 µM -1% | [1]; at 3.7 µM 0% | [1]; at 11.0 µM -1% | [1]; at 33.0 µM -1% | [1]; at 100.0 µM -2% | [2]; at 1.2 µM 1% | [2]; at 3.7 µM 4% | [2]; at 11.0 µM 4% | [2]; at 33.0 µM 1% | [2]; at 100.0 µM 1% | [3]; at 1.2 µM -3% | [3]; at 3.7 µM -1% | [3]; at 11.0 µM -4% | [3]; at 33.0 µM -3% | [3]; at 100.0 µM -2% | [4]; at 1.2 µM 0% | [4]; at 3.7 µM 2% | [4]; at 11.0 µM 1% | [4]; at 33.0 µM 2% | [4]; at 100.0 µM 0% | [5]; at 1.2 µM 1% | [5]; at 3.7 µM -2% | [5]; [17] 18% | [5]; at 11.0 µM 6% | [5]; at 33.0 µM -2% | [5]; [18] 29% | [5]; at 50.0 µM 67.1% | [5]; at 100.0 µM -3% | [6]; at 1.2 µM 1% | [6]; at 3.7 µM 2% | [6]; [17] 5% | [6]; at 11.0 µM 1% | [6]; at 33.0 µM 2% | [6]; [18] 6% | [6]; at 50.0 µM 50.6% | [6]; at 100.0 µM 12% | [7]; at 1.2 µM 0% | [7]; at 3.7 µM -1% | [7]; at 11.0 µM 1% | [7]; at 33.0 µM -26% | [7]; at 100.0 µM 2% | [8]; [17] 9% | [8]; [18] 10% | [9]; at 1.2 µM 0% | [9]; at 3.7 µM -1% | [9]; at 11.0 µM 0% | [9]; at 33.0 µM 2% | [9]; at 100.0 µM 5% | [10]; [17] 48% | [10]; [18] 45% | [10]; at 50.0 µM 59.9% | [11]; at 1.2 µM -8% | [11]; at 3.7 µM -1% | [11]; [17] -18% | [11]; at 11.0 µM -31% | [11]; at 33.0 µM 8% | [11]; [18] -3% | [11]; at 50.0 µM 56.5% | [11]; at 100.0 µM 3% | [12]; at 1.2 µM 0% | [12]; at 3.7 µM 1% | [12]; at 11.0 µM -1% | [12]; at 33.0 µM -1% | [12]; at 100.0 µM -2% | [13]; at 1.2 µM 2% | [13]; at 3.7 µM 2% | [13]; at 11.0 µM 3% | [13]; at 33.0 µM -22% | [13]; at 100.0 µM 9% | [14]; at 1.2 µM 2% | [14]; at 3.7 µM 3% | [14]; at 11.0 µM 3% | [14]; at 33.0 µM 0% | [14]; at 100.0 µM -3% | [15]; [17] 5% | [15]; [18] 10% | [15]; at 50.0 µM 33% | [16]; at 1.2 µM -15% | [16]; at 3.7 µM 3% | [16]; at 11.0 µM -10% | [16]; at 33.0 µM -2% | [16]; at 100.0 µM -12%

Oc1ccc(SCc2ccc(NCc3ccccc3)cc2)cc1
active: [1]; at 100.0 µM 89% | [2]; at 100.0 µM 91% | [4]; at 100.0 µM 87% | [5]; [18] 94% | [5]; at 100.0 µM 87% | [6]; at 50.0 µM 87.1% | [6]; at 100.0 µM 89% | [7]; at 100.0 µM 89% | [8]; at 50.0 µM 77.7% | [9]; at 100.0 µM 90% | [11]; at 50.0 µM 87.3% | [11]; at 100.0 µM 90% | [12]; at 100.0 µM 91% | [13]; at 100.0 µM 86% | [14]; at 100.0 µM 87% | [15]; [18] 75% | [15]; at 50.0 µM 79.8% | [16]; at 100.0 µM 91%
inactive: [1]; at 1.2 µM -4% | [1]; at 3.7 µM -27% | [1]; at 11.0 µM -26% | [1]; at 33.0 µM 19% | [2]; at 1.2 µM -32% | [2]; at 3.7 µM -35% | [2]; at 11.0 µM -52% | [2]; at 33.0 µM -4% | [3]; at 1.2 µM -10% | [3]; at 3.7 µM -22% | [3]; at 11.0 µM -17% | [3]; at 33.0 µM 0% | [3]; at 100.0 µM 6% | [4]; at 1.2 µM -4% | [4]; at 3.7 µM 7% | [4]; at 11.0 µM 22% | [4]; at 33.0 µM 47% | [5]; at 1.2 µM 0% | [5]; at 3.7 µM -13% | [5]; [17] 22% | [5]; at 11.0 µM -11% | [5]; at 33.0 µM 23% | [5]; at 50.0 µM 66.8% | [6]; at 1.2 µM -7% | [6]; at 3.7 µM 1% | [6]; [17] 12% | [6]; at 11.0 µM -13% | [6]; at 33.0 µM 20% | [6]; [18] 55% | [7]; at 1.2 µM -30% | [7]; at 3.7 µM -44% | [7]; at 11.0 µM -31% | [7]; at 33.0 µM 29% | [8]; [17] 42% | [8]; [18] 63% | [9]; at 1.2 µM 12% | [9]; at 3.7 µM 13% | [9]; at 11.0 µM 13% | [9]; at 33.0 µM 40% | [10]; [17] 38% | [10]; [18] 56% | [10]; at 50.0 µM 49.4% | [11]; at 1.2 µM 20% | [11]; at 3.7 µM 14% | [11]; [17] 53% | [11]; at 11.0 µM 11% | [11]; at 33.0 µM 60% | [11]; [18] 50% | [12]; at 1.2 µM -16% | [12]; at 3.7 µM -46% | [12]; at 11.0 µM -33% | [12]; at 33.0 µM 9% | [13]; at 1.2 µM -8% | [13]; at 3.7 µM -25% | [13]; at 11.0 µM -14% | [13]; at 33.0 µM 18% | [14]; at 1.2 µM -33% | [14]; at 3.7 µM -63% | [14]; at 11.0 µM -41% | [14]; at 33.0 µM 26% | [15]; [17] 19% | [16]; at 1.2 µM 22% | [16]; at 3.7 µM 7% | [16]; at 11.0 µM 12% | [16]; at 33.0 µM 32%
